Measured values: PubChem BioAssay AID2235 (The Scripps Research Institute Molecular Screening Center, 2010)
Out of some 320,000 compounds screened, about 2,800 (0.88%) were called active. This is one part of a sample in which actives are shown more often than they occur. Values without a mark were called inactive.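 The calls were made as follows: active = inhibition above the mean inhibition of all tested compounds plus 3 SD, computed separately for each screening campaign (cut at about 15% in these data); inactive = the rest.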

Molecular target: Serine/threonine-protein phosphatase PP1-alpha catalytic subunit (Homo sapiens) (UniProt P62136)
Assay: inhibition of human PP1 catalytic subunit – biochemical, fluorescence, OMFP substrate, single point, counter-screen for PP5 inhibitor project, primary screen (AID 2235)
Details: purified PP1alpha, at 6.7 µM, stronger effect = higher value

Serine/threonine-protein phosphatase PP1-alpha catalytic subunit (Homo sapiens), sequence (P62136 whole entry, looked up): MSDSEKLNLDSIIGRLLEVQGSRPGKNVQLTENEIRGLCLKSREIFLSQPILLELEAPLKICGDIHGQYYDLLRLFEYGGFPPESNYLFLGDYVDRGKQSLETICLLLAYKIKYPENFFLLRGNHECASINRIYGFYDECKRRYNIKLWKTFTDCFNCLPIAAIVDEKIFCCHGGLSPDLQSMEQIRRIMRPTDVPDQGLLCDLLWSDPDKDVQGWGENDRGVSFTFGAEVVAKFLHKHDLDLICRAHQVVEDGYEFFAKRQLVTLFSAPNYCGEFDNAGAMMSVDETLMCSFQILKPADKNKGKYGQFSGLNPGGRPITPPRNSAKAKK

Row | Structure (SMILES) | inhibition
1 | C#CCCCc1nc2ccccc2c(=O)n1N | -2.85%
2 | Cc1ccc(N2C(=O)C3C4C=CC(CC4)C3C2=O)cc1Br (stereo not drawn) | -2.3%
3 | CN=C(c1ccccc1)c1c(C)cccc1C | 2.55%
4 | COc1ccc(S(=O)(=O)N(C)CC(=O)N2CCCC2)cc1Cl | -3.22%
5 | COC(=O)CC(=O)N1CCN(c2ccc(Cl)c(Cl)c2)CC1 | -1.17%
6 | O=C(NC(=S)NC1CCS(=O)(=O)C1)c1cccc([N+](=O)[O-])c1 (stereo not drawn) | -0.09%
7 | CCOc1ccc(NC(=O)CN(C)CC(=O)NC(C)c2ccccc2)cc1OCC (stereo not drawn) | -1.29%
8 | Cc1cc(C)cc(NC(=O)Cn2cnc3c(nnn3Cc3ccc(F)cc3)c2=O)c1 | 8.94%
9 | COc1cc(/C=C/C(=O)OCC(=O)NC(=O)NCc2ccccc2)ccc1OCC#N | -4.2%
10 | CCC(=O)OCCNc1nc(-c2ccccc2)nc2ccccc12 | 0.15%
11 | C=CCn1c(=S)[nH]c2scc(-c3ccco3)c2c1=O | 18.8% (active)
12 | CS(=O)(=O)N(Cc1nc2sc3c(c2c(=O)[nH]1)CCCC3)C1CCCCC1 | 1.31%
13 | CN1C(=O)c2ccc(C(=O)Nc3ccc(Br)cn3)cc2C1=O | -4.13%
14 | Cc1nn(-c2ccccc2)c2[nH]c(C(F)(F)F)cc(=O)c12 | 2.68%
15 | CCOc1ccc(C(O)Cn2c(=N)n(CCN3CCCCC3)c3ccccc32)cc1 (stereo not drawn) | 0.66%
16 | CC(=O)Nc1ccc(NC(=O)CSc2nnc(C3CC3)n2-c2ccccc2)cc1 | -2.45%
17 | C=CCNC(=O)CSc1nc2scc(-c3ccco3)c2c(=O)n1CC=C | 3.47%
18 | COc1ccc(N2C(=O)C(CC(=O)Nc3ccccc3)N(Cc3ccc(OC)c(OC)c3)C2=O)cc1 (stereo not drawn) | -2.83%
19 | COc1cccc(NC(=O)C/C(C)=N/NC(=O)C2CCCCC2)c1 | 4.45%
20 | CCN(CC(=O)NCc1cccs1)C(=O)c1ccc(OC)c(S(=O)(=O)N2CCOCC2)c1 | -5.16%
21 | Cn1c(=N)n(CC(O)c2cccs2)c2ccccc21 (stereo not drawn) | 2.31%
22 | Cc1cc2nc3c(=O)n(Cc4ccccc4)c(=O)[nH]c3nc2cc1N | 2.81%

Row | Structure (SMILES) | inhibition
23 | O=C(Nn1c(SCc2ccc([N+](=O)[O-])cc2)nc2ccccc2c1=O)c1ccc(F)cc1 | 15.9% (active)
24 | O=C(/C=C/c1cccc([N+](=O)[O-])c1)N1CCN(Cc2ccccc2)CC1 | 1.31%
25 | NC(N)=N/N=C/c1ccc(OCc2ccc(Cl)cc2Cl)cc1 | 37.2% (active)
26 | OCCCN1c2ccccc2Nc2nnc(-c3ccccc3)cc21 | 21.4% (active)
27 | CC1CCCCN1S(=O)(=O)CCNC(=O)c1ccccc1 (stereo not drawn) | -2.78%
28 | O=C(c1cn(-c2ccccc2)nc1-c1cccnc1)N1CCN(S(=O)(=O)c2ccccc2F)CC1 | -1.36%
29 | COc1ccccc1/C=N\Nc1cc(C)nc(-n2nc(C)cc2C)n1 | 30.7% (active)
30 | CS(=O)(=O)C1=NN2C(=N)/C(=C\c3ccc(OCCOc4ccccc4)cc3)C(=O)N=C2S1 | 12.2%
31 | CCC(c1nnnn1Cc1ccco1)N(CCc1ccccc1)Cc1cc2cccc(C)c2[nH]c1=O (stereo not drawn) | 7.62%
32 | CCOc1cc(-c2nc3cc(C)ccn3c2NCC2CCCO2)ccc1O (stereo not drawn) | -2.03%
33 | COCC(C)NC(=O)COc1nncc2ccccc12 (stereo not drawn) | -1.71%
34 | Cc1cc(N/N=C\c2ccc(Br)cc2)nc(-n2nc(C)cc2C)n1 | 21.7% (active)
35 | Cc1ccc(-c2nn(-c3ccccc3)cc2CN(Cc2ccccc2)C(=O)CCC(=O)O)o1 | -2.67%
36 | COC(=O)c1cc(NC(=O)C2C3C=CC(C3)C2C(=O)O)cc(C(=O)OC)c1 (stereo not drawn) | 2.03%
37 | O=C(CCC1CCCC1)N=C1SC2CS(=O)(=O)CC2N1Cc1ccccc1 (stereo not drawn) | 5.06%
38 | C=CCn1c(=N)n(CC(O)COc2ccc(OC)cc2)c2ccccc21 (stereo not drawn) | -0.92%
39 | O=C(/C=C/c1ccco1)Nc1cccc(-c2nc3ccccc3[nH]2)c1 | -1.53%
40 | COC(C[C@@H](O)C[C@@H](O)[C@H](C)OCc1ccccc1)OC | 0.46%
41 | COc1ccc2nc(NC(=O)NC3CCCCC3)sc2c1 | 0.1%
42 | CCC(=O)NC(=Nc1nc2ccccc2s1)NC(=O)CC | -4.21%
43 | COc1ccc(/C=C2\SC(=S)N(CCCC(=O)NC3CCCC3)C2=O)cc1OC | 3.46%
44 | O=C(OCC1OC(Oc2ccc(O)cc2)C(O)C(O)C1O)c1ccccc1 (stereo not drawn) | -5.64%

Row | Structure (SMILES) | inhibition
45 | CC(=O)[C@@]12O[C@@H]1C[C@H]1[C@@H]3CC[C@H]4C[C@@H](O)CC[C@]4(C)[C@H]3CC[C@@]12C | 0.47%
46 | Oc1c(CN2CCN(c3ccc(F)cc3)CC2)cc(Cl)c2cccnc12 | 35.2% (active)
47 | O=C(NC(Cc1c[nH]c2ccccc12)C(=O)O)/C(=C/c1ccco1)NC(=O)c1ccccc1 (stereo not drawn) | -3.53%
48 | CS(=O)(=O)c1ccc2c(c1)SC1=NC(=O)/C(=C/c3ccco3)C(=N)N12 | 24.5% (active)
49 | CC(Oc1ccc2ccccc2c1)C(=O)NNC(=S)NC(=O)c1ccco1 (stereo not drawn) | 0.47%
50 | Cc1cccc(OCC(O)Cn2c(=N)n(CCN3CCOCC3)c3ccccc32)c1 (stereo not drawn) | 26% (active)
51 | O=C(Nc1ccc(C(=O)N2CCOCC2)cc1)Nc1cccc(C(F)(F)F)c1 | 0.27%
52 | Cc1cc(C)c(-c2csc(NC(=O)CCCc3nc4ccccc4c(=O)[nH]3)n2)c(C)c1 | 1.77%
53 | COc1ccc(CN2CCNC(=O)C2CC(=O)NCc2cn[nH]c2-c2ccccc2)c(F)c1 (stereo not drawn) | 3.63%
54 | O=C(Nc1nc(-c2ccco2)c(-c2ccco2)s1)c1ccco1 | 26.9% (active)
55 | COc1ccc(S(=O)(=O)N2CCOC2CNC(=O)C(=O)NCc2ccncc2)cc1OC (stereo not drawn) | -2.33%
56 | CC(=O)N1CCN(CC(C)(C)NS(=O)(=O)c2ccc(C)cc2)CC1 | -0.49%
57 | CSCc1nnc(NC(=O)c2ccc(S(=O)(=O)N3CCCCC3C)cc2)o1 (stereo not drawn) | 16.8% (active)
58 | CC(c1nnc(SCC(=O)Nc2sccc2C#N)n1-c1ccc(Cl)cc1)N(C)C (stereo not drawn) | -0.51%
59 | COc1ccc2nc(Nc3nc(-c4ccncc4)cs3)sc2c1 | 15.7% (active)
60 | COc1ccc(C(=O)Nc2ncc3c(n2)-c2ccccc2CC3)cc1 | -1.56%
61 | COc1ccc(C)cc1-n1nnnc1SCc1nc2ccccc2c(=O)[nH]1 | 9.72%
62 | Cc1nn(-c2ccc([N+](=O)[O-])cc2)c(N)c1-c1ccccc1 | -0.19%
63 | C1CC1Cc1noc(CN2CCN(CC3CC3)CC2)n1 | -4.45%
64 | CN1CCN(CCCNC(=O)c2ccc(/C=C3\Oc4ccccc4N(Cc4ccc(Cl)cc4)C3=O)cc2)CC1 | 25.6% (active)
65 | CCOc1ccc(/C=C/C(=O)OCC(=O)c2ccccc2OC)cc1OC | 23.7% (active)
66 | COc1cccc(NC(=O)C(Sc2nnnn2C)c2ccccc2)c1 (stereo not drawn) | -7.84%

Row | Structure (SMILES) | inhibition
67 | COc1ccc(Cn2nnc3c(=O)[nH]c(C4CCN(C(=O)c5ccccc5Cl)CC4)nc32)cc1 | 1.01%
68 | O=C(Nc1ccccc1F)c1ccc(S(=O)(=O)N2CCCCCC2)cc1 | 0.94%
69 | CC(C)CCSc1ncnc2c1oc1nc3c(cc12)COC(C)(C)C3 | -3.04%
70 | O=C(COc1ccccc1Cl)N1N=C(c2cccs2)CC1c1ccco1 (stereo not drawn) | 7.67%
71 | Cc1cc(C)n(C(=O)c2ccc(S(=O)(=O)N3CCCC3)cc2)n1 | 2.03%
72 | COc1ccc(NC(=O)CNC(=O)Cc2ccccc2)cc1OC | -3.57%
73 | COc1ccc(C2=NS(=O)(=O)N(C)C(C(=O)NC(C)c3ccccc3)=C2)cc1 (stereo not drawn) | -1.27%
74 | O=C1CCCCN1CCCC(=O)N1CCCC(Nc2ccc(F)cc2)C1 (stereo not drawn) | -8.73%
75 | CC(C)(C)C(=O)NC(NC(=S)Nc1ccc(S(N)(=O)=O)cc1)C(Cl)(Cl)Cl (stereo not drawn) | 1.25%
76 | CCCCCCCCCCOC(=O)Cn1c(COc2cccc(OC)c2)[n+](C)c2ccccc21 | 33% (active)
77 | Cc1ccc(OCC(=O)Nc2ccc(-c3nc4ncccc4o3)cc2)cc1 | 0.81%
78 | COCCN(CCOC)S(=O)(=O)c1ccc(/C(O)=C(\C#N)c2nc3ccccc3[nH]2)cc1 | -3.73%
79 | C/C(=N/NC(=O)CCc1ccccc1)c1ccco1 | -1.45%
80 | CCCCn1c(N)c(N(CCOC)C(=O)c2cccc(OCc3ccccc3)c2)c(=O)[nH]c1=O | -1.96%
81 | Cc1ccc(-c2nc(SCC(=O)Nc3ccccc3OC(F)F)c3c(C)c(C(=O)O)sc3n2)cc1 | 52% (active)
82 | COc1ccc(NC(=O)c2cn(-c3ccccc3)nc2SC)cc1 | 0.29%
83 | O=C1C2N=NN(CC(=O)N3N=C(c4cccc5ccccc45)CC3c3ccccc3)C2C(=O)N1c1ccccc1 (stereo not drawn) | 30.5% (active)
84 | O=C(Nc1ccc(S(=O)(=O)NCC2CCCO2)cc1)c1ccc(F)cc1 (stereo not drawn) | 1.04%
85 | CC(=O)c1ccc(N2C(=NC(=O)C(C)C)SC3CS(=O)(=O)CC32)cc1 (stereo not drawn) | -3.39%
86 | Cc1nn(C)cc1CNC(=O)Nc1ccc(Cl)cc1 | -6.68%
87 | C#CCOCCOCCOCCNc1nc(N2CCN(C(=O)CCCCCCCCCCNC(=O)[C@H](CCCCN)n3cc(C)nn3)CC2)nc(N2CCN(C(=O)CCCCCCCCCCNC(=O)[C@H](CO)n3cc(CCCSC)nn3)CC2)n1 | 64.8% (active)
88 | COc1ccc(NCCc2ccccn2)cc1 | 1.13%
